This is an account of results in PubChem BioAssay (NCI).

The test system of this test is HL-60(TB) leukemia. Put plainly: NCI-60 one-dose screen, 48 h (100 = growth as untreated, 0 = no growth, -100 = all killed). The settings on record: 10 µM unless noted.

Where “and” joins values, the source holds several entries; their conditions need not be identical. Equal entries are not always repeated. About 83,000 compounds went through this panel and 20% of them were active in at least one assay; those are over-represented in the sample as a whole.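 Each cell line was grown in a 96-well plate and treated with one concentration of compound for 48 hours. Values below 10 were considered active.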 A number with no mark means an inactive call. Calls of active or inactive are those of the source.

Consider `CC(=O)OCc1nc(C#N)c(N(C)C)o1`, for which the growth was 97.5%.
In the case of `COC(=O)CCC1=C(C)C2=NC1=CC1=NC(=CC3=NC(=Cc4[nH]c(/c(=C(/C)O)c4C)=C2)C(C(C)=O)=C3C)C(C)=C1CCC(=O)OC` it was 78.2%.
In the case of `Cc1ccc2c(c1)Sc1c(ccc3ccccc13)N2`, the growth was 44.9%.
As to `C=C(c1ccc(C(=O)O)cc1)c1cc2c(cc1C)C(C)(C)CCC2(C)C`, the growth was 59.3% and 74.6%.
In the case of `Cc1c2c(cc3c1[nH]c1ccccc13)C=NCC2` it was 93.3%; in that of `COC1(OC)N=C(N)C2(C#N)C3(C(=O)Nc4ccccc43)C12C#N` (stereo not given), 72.5%.
In the case of `O=C(CNS(=O)(=O)Cc1ccccc1)NNc1ccccc1` it was 18%.
In the case of `CCOC(=O)C1=C(C)N=C2Sc3cc(OC(F)(F)F)ccc3N2[C@H]1c1ccccn1` it was 46.9%; in that of `O=[N+]([O-])c1ccccc1/C=N\Nc1ccccc1`, 82.5% and 87.4%.
On to `Cn1c(-c2c(N)n(Cc3ccc(C(F)(F)F)cc3)c3nc(C#N)c(C#N)nc23)nc2ccccc21`, for which the growth is -54.6% (active).
Take `NC(=O)c1ccccc1NC(=O)c1ccccc1Cl`: the growth was 64.4%.
Then `Oc1ccc(CCn2c(O)c(/C=C3\CN=c4ccccc4=N3)sc2=S)cc1`, with 19.5%; and `CC(C)(C)Nc1c(-c2cccs2)nc2ncccn12`, with 66.6%; and `Fc1ccc(N/N=C/c2ccc(-n3cccn3)cc2)cc1`, with 118%.
In the case of `CC(C)(C)CC(C)(C)c1ccc(OCCOCCSC(=N)N)cc1` it was -51.7% (active).
